# According to PubChem BioAssay (EPA / NIEHS):
# Activity calls are given as the source filed them. How the source made its calls: active means hit-call score of the fitted dose curve at least 0.9, where 1 is the maximum; inconclusive means response in the unintended direction; inactive means score below 0.9.
# Test: LTEA_HepaRG_LDH_cytotoxicity: Cytotoxicity Assessment in the Life Technologies and Expression Analysis (LTEA) Assay (AID 2283563)
# Description: LTEA_HepaRG is a cell based, multiplexed-readout assay that uses HepaRG, a human liver cell line, with measurements taken at 48 hours after chemical dosing on a 96-well plate.LTEA_HepaRG_LDH_cytotoxicity is one of 102 assay component(s) measured in the LTEA HepaRG cell culture assay. It is a marker of cell viability / cytotoxicity.Data from the assay component LTEA_HepaRG_LDH_cytotoxicity was analyzed into 1 endpoint. This assay endpoint, LTEA_HepaRG_LDH_cytotoxicity, was analyzed in the positive fitting direction relative to DMSO as the negative control and baseline of activity. Using a type of inducible reporter, measures of mRNA induction for loss-of-signal activity can be used to understand cell death. To generalize the intended target to other relatable targets, this assay endpoint is annotated to the cell cycle intended target family, where the subfamily is proliferation.
# A total of 1060 chemcials from the ToxCast library were tested in eight-point concentration-response experiments. Cell culture and cytotoxicity assays were conducted at Thermo Fisher Scientific's Custom Services facility (Madison, WI). A single lot of human HepaRG cells (Thermo Fisher Scientific, Frederick, MD) was used for the cell culture experiments. 96-well format collagen type I coated plates of human HepaRG cells were prepared using established methods. Briefly, cryopreserved HepaRG cells were thawed, plated at a density of approximately 100,000 cells/well in HepaRG Thaw, Plate, and General Purpose media (HPRG770, Thermo Fisher Scientific), and incubated for 48 hours. 0.5% DMSO was selected as vehicle control to balance the requisite need of DMSO in HepaRG cultures to maintain differentiation (for example, baseline metabolism, proportions of hepatocytes vs. cholangiocytes), while enabling further hepatic receptor pathway activation (for example, PXR and CAR) in response to chemical exposure. 48 hours after plating, the culture medium was replaced with HepaRG Serum-Free Incudtion Media. Cells were exposed to each test chemical in duplicate and maintained in CO2 incubators for another 48 hours. Chemical plates were thawed to room temperature and 200x concentrations of treatment groups were prepared. 8-point conentration-reponse curves were made with the highest exposure at 100 uM, followed by half-log dilutions, all in 0.5% DMSO. Each test plate contained variouse controls, induction positive controls (1mM phenobarbital), cytotoxicity positive controls ([…] aflatoxin B1), vehicle controls (0.5% DMSO), and total lysis controls (0.5% DMSO). Cell morphology images were taken using an Essen IncuCyte FLR automated microscope, with six 96-well plates imaged in about 24 minutes. Images were captured and exported and JPEG files. Spent culture media was transfered to black-well plates for the LDH assay, and remaining media was sorted at -80 C for later use. Cells were treated with RLT buffer and frozen until shipped for gene expression analysis. Total RNA was isolated from the cell suspension in 75 uL of Buffer RLT (Qiagen, Germantown, MD 20874) by Quintiles/Expression Analysis (Durham, NC) using a custom isolation procedure. Total RNA from each plate well was transferred to a preamplification plate. Fluidigm's 96.96 Dynamic ArrayTM (Fluidigm, Amsterdam, the Netherlands) technology was used for gene expression analyses by quantitative reverse transcription polymerase chain reaction (qRT-PCR, performed by Quintiles/Expression Analysis, Durham, NC)89. Standard TaqManTM Assays (Applied Biosystems/ThermoFisher Scientific, Foster City, CA) were used to assess the expression of 93 genes selected based on their selectivity and sensitivity to important hepatic receptors known to be modulated by environmental chemicals; importance in human hepatocyte functionality; and hepatotoxicity. […]
Compound,outcome,AC50
CN(Cc1cnc2nc(N)nc(N)c2n1)c1ccc(C(=O)N[C@@H](CCC(=O)O)C(=O)O)cc1,inactive,
CC(=O)Nc1ccc(O)cc1,inactive,
CN(C)CCOC(c1ccccc1)c1ccccc1,inactive,
O=C(c1ccccc1)c1ccccc1,inactive,
N=C(N)c1ccc(OCCCCCOc2ccc(C(=N)N)cc2)cc1,,12 µM (active)
CCCCC=O,inactive,
Cc1[nH]nc2c1N=C(c1ccccc1Cl)c1cc([N+](=O)[O-])ccc1N2,,61.4 µM (active)
CCCCc1oc2ccccc2c1C(=O)c1cc(I)c(OCCN(CC)CC)c(I)c1,,57 µM (active)
O=C(CCCN1CCC(O)(c2ccc(Cl)cc2)CC1)c1ccc(F)cc1,,73.6 µM (active)
O=C1NS(=O)(=O)c2ccccc21,inactive,
CCCCCCCCCCCCCCC,inactive,
CCCCCCCCCCCCOS(=O)(=O)O,inactive,
OCC(CO)(CBr)CBr,inactive,
CCCCC(CC)C(=O)O (stereo not given),inactive,
CCC(C)c1ccccc1O (stereo not given),inactive,
